Only some compounds are listed: those with a hit (about 7.4% of all), similar ones and a draw of the others.
Rab9 prom act = activates the Rab9 promoter. Huh7 Rab9 promoter-luciferase reporter, luminescence, 24 h. Potency, µM (highest dose often 9.22 µM), hits mostly activators. hit rate 2.8% among 320,000. AID 485297; also: nearly all actives have a fitted effect of over 60% in size
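Measured in stably transfected Huh7 cells bearing a Rab9 promoter–luciferase construct: 24 h compound treatment at 37 °C, followed by luminescence detection.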
FLuc modulator = firefly luciferase modulation, counter-screen for miR-21 project. P08659. purified FLuc, Km substrates, luminescence inhibition. Potency, µM (top dose mostly 57.5 µM), actives largely listed as inhibitors. hit rate 6.9% among 360,000; also: nearly all actives have a fitted effect of over 55% in size
Target sequence (P08659 whole entry, looked up): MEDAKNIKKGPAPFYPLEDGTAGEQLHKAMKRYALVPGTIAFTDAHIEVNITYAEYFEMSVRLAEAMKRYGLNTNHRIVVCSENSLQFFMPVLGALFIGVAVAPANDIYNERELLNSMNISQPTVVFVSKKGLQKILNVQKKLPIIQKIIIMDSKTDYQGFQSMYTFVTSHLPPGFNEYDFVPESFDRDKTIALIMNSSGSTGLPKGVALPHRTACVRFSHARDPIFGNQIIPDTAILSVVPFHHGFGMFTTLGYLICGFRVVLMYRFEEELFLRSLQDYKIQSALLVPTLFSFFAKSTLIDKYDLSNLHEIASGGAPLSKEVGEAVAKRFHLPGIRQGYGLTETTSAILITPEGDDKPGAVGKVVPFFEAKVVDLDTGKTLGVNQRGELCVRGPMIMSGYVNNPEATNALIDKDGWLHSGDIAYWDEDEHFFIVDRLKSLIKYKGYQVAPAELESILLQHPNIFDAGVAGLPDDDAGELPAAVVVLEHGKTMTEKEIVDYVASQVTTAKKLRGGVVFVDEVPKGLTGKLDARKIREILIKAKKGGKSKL
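Purified P. pyralis luciferase (10nM final) with 10uM D-luciferin and 10uM ATP (Km levels) in 50mM Tris acetate pH 7.5, 10mM Mg acetate, 0.01% Tween-20, 0.05% BSA; qHTS 6-point titration, ~60 µM downward; luminescence read.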
ELG1 genotoxic = induces genotoxicity in HEK293T cells with luciferase-tagged ELG1; AID 504466; HEK293T ELG1-luciferase reporter, luminescence, 16 h; Potency, µM (highest dose often 46 µM), usual class: activators; hit rate 1.3% among 330,000; also: nearly all actives have a fitted effect of over 60% in size
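HEK293T cells expressing luciferase-tagged ELG1 were treated with compound or DMSO for 16 hr at 37°C. Luciferase activity was then read after 30 min with ONE-Glo at room temperature; rising signal flags genetic stress.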
NPC1 promoter act = activators of NPC1 promoter; Huh7 NPC1 promoter luciferase reporter, 24 h; hit rate 2.4% among 320,000; Potency, µM (highest dose often 9.22 µM), most hits filed as activators; also: nearly all actives have a fitted effect of over 60% in size
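Cells: Huh7 expressing luciferase under the NPC1 promoter, 1500/well. Seeded 2 h, compound added, incubated 24 h at 37 °C. Luciferase reagent, 10 min ambient, then luminescence.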
SMN2 splice up = SMN2 splice variant enhancement; HEK293 SMN2-luciferase splicing reporter, luminescence, 30-36 h; Potency, µM (series often up to 46.1 µM), usual class: activators; hit rate 2.8% among 210,000; AID 1458; also: nearly all actives have a fitted effect of over 55% in size
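qHTS luciferase splicing reporter: luminescence rises when SMN2 exon 7 is included in transfected HEK293 cells. Compound exposure lasted 30-36 h at 37C, with 4.5 mM final sodium butyrate as control, followed by a ONE-Glo read.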
Large screens that a line does not name were inactive. Calls follow the shape of the dose curve; as a rule, active = well fitted curve in the direction sought with a large enough effect; inconclusive = small, poorly fitted or top-dose-only effect, or another doubt; inactive = no such curve, though single readings can be large; an effect the other way counts as inactive or inconclusive.

COc1ccc(-n2c(SCC(=O)N3CCc4ccccc43)nc3c([nH]c4ccccc43)c2=O)cc1	none (no result: Rab9 prom act, ELG1 genotoxic, NPC1 promoter act, SMN2 splice up)
Cc1ccc2nc(-c3cccc(S(=O)(=O)N(C)C)c3)cn2c1	Rab9 prom act 3.16µM, FLuc modulator inconclusive, NPC1 promoter act inconclusive
CCCc1cc(C(=O)Nc2cc(C)ccc2O)no1	FLuc modulator 2.7µM, ELG1 genotoxic 15µM (no result: SMN2 splice up)
COc1ccc(-c2nnc(-c3ccccc3O)o2)cc1	Rab9 prom act inconclusive, FLuc modulator 2.4µM, ELG1 genotoxic inconclusive, NPC1 promoter act inconclusive (no result: SMN2 splice up)
Cc1ccc(-c2ocnc2C(=O)Nc2nc(C)cs2)cc1	FLuc modulator inconclusive, NPC1 promoter act inconclusive (no result: SMN2 splice up)
Nc1ccccc1-c1nc2ccccc2[nH]1	Rab9 prom act 6.31µM, FLuc modulator 12µM, ELG1 genotoxic 10.3µM, NPC1 promoter act 3.98µM, SMN2 splice up inconclusive
COc1ccc2cc(-c3ccn[nH]3)ccc2c1	Rab9 prom act 1.8µM, FLuc modulator 1.3µM, ELG1 genotoxic 5.8µM, NPC1 promoter act 2.2µM (no result: SMN2 splice up)
Cc1ccc(/C=C/C(=O)Nc2cccnc2)o1	Rab9 prom act inconclusive, FLuc modulator 24µM, SMN2 splice up inconclusive
COc1ccccc1NCc1cccn1-c1nnc(N2CCOCC2)s1	none (no result: Rab9 prom act, ELG1 genotoxic, NPC1 promoter act, SMN2 splice up)
O=C(NC(=S)Nc1ccccc1N1CCCCC1)c1ccco1	none
CN(CCc1ccccc1)Cc1nc(-c2cnccn2)no1	none
CCCc1nnc(-c2ccc(OC)cc2)o1	FLuc modulator inconclusive
O=C(N/N=C/c1ccco1)c1ccc(OCc2ccccc2)cc1	none (no result: SMN2 splice up)
CC(C)(C)C(=O)Nc1ccc(-c2csnn2)cc1	Rab9 prom act 2.82µM, FLuc modulator 23.9µM, ELG1 genotoxic inconclusive, NPC1 promoter act inconclusive (no result: SMN2 splice up)
Cc1ccc(OCC(=O)N[C@@H](C)c2nnc3ccccn23)cc1C	none (no result: SMN2 splice up)
CCOc1cc(C2NN=C(c3ccc(C)cc3)S2)ccc1O (stereo not given)	Rab9 prom act 3.55µM, FLuc modulator 5.36µM, ELG1 genotoxic inconclusive, NPC1 promoter act 3.16µM, SMN2 splice up 15.8µM
Cc1cccc(NC(=O)c2cc3ccccc3oc2=O)c1	Rab9 prom act 1.41µM, FLuc modulator 0.601µM, ELG1 genotoxic 2.06µM, NPC1 promoter act 1.12µM (no result: SMN2 splice up)
Nc1cccc(-c2ccc(CO)o2)c1	FLuc modulator 17µM (no result: SMN2 splice up)
CCOC(=O)c1cnc2c(C(F)(F)F)cccc2c1NCCCN1CCOCC1	none (no result: SMN2 splice up)
COc1cccc(C(=O)NC2CCCN(C3Cc4ccccc4C3)C2)c1OC (stereo not given)	none (no result: SMN2 splice up)
CCOC(=O)C1CCN(C(=O)c2nn(-c3ccc(OC)cc3)c(=O)c3c2c2ccccc2n3C)CC1	none (no result: Rab9 prom act, ELG1 genotoxic, NPC1 promoter act)
O=C1c2ccccc2CC1Sc1nnc(-c2ccccn2)o1 (stereo not given)	FLuc modulator 12µM
COc1cc(/C=N\NC(=O)c2sc(N)nc2C)cc(OC)c1OC	FLuc modulator 15µM
COC(c1ccccc1)c1nnc(CCC(=O)N(C)CCCC2CCCC2)o1 (stereo not given)	FLuc modulator inconclusive (no result: SMN2 splice up)
COCCN(C(=O)COC(=O)Cc1coc2cc3c(cc12)CCC3)c1c(N)n(Cc2ccccc2)c(=O)[nH]c1=O	FLuc modulator 23.9µM (no result: SMN2 splice up)
CCOC(=O)c1nnn2c1nc(Nc1cccc(C(F)(F)F)c1)c1ccccc12	none (no result: SMN2 splice up)
CCNc1nnc(-c2ccc(C)cc2)o1	Rab9 prom act 4µM, FLuc modulator 15µM, ELG1 genotoxic inconclusive, NPC1 promoter act 3.5µM
O=C(Cn1c(=O)oc2cc(S(=O)(=O)NCc3ccccc3)ccc21)NCc1ccccc1Cl	none (no result: Rab9 prom act, ELG1 genotoxic, NPC1 promoter act, SMN2 splice up)
Cc1cc(C)c(NC(=O)CN)c(C)c1	none
CCOC(=O)C(=O)Cc1nc2ccccc2s1	FLuc modulator 19µM (no result: SMN2 splice up)
Cc1ccc(NC(=S)N2CCCCCC2)cc1	Rab9 prom act inconclusive, FLuc modulator 8.5µM, ELG1 genotoxic inconclusive, NPC1 promoter act inconclusive (no result: SMN2 splice up)
Nc1ccc(-c2nc3ccccc3s2)cn1	Rab9 prom act 1.58µM, FLuc modulator 4.78µM, ELG1 genotoxic 9.2µM, NPC1 promoter act 1.26µM (no result: SMN2 splice up)
Cc1cc(OC(=O)c2ccccc2Br)c([N+](=O)[O-])c(=O)[nH]1	none (no result: SMN2 splice up)
O=C(CSc1ccccc1F)NCC1(N2CCCCC2)CCCCC1	none (no result: SMN2 splice up)
Cc1ccccc1NC(=O)Nc1nc2ccc(S(C)(=O)=O)cc2s1	Rab9 prom act inconclusive, NPC1 promoter act 3.98µM, SMN2 splice up inconclusive

High-throughput results: PubChem BioAssay, National Center for Advancing Translational Sciences (NCATS)
